This passage reports PBM binding z-score results from the supplement of paper PMC6555819.

Common to all, as to assay: PBM binding z-score (relative to random genomic background probes); higher = stronger binding; sequences stand for … in GC…GCGATTGACAGCGTAGAATGAAGG
Assay [1] deals with FXR:RXRa (NR concentration 270 nM, RXRa partner concentration 90 nM). The method in brief:
(§1)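 Binding buffer was PBS pH 7.4 with 2% milk, 0.02% Triton X-100, 1 mM DTT, 0.2 mg/mL BSA and 0.4 mg/ml salmon testes DNA. In it, ligand-free nuclear receptor dimers were incubated 1 h on custom Agilent 4×180K protein-binding microarrays carrying double-stranded probes. Antibodies against each partner (one per run) detected binding, and z-scores were calculated against random background probes after regression normalization of scanned fluorescence.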

The test system of assay [2] is LXRa:RXRa (NR concentration 270 nM, RXRa partner concentration 90 nM). The method in brief: as §1
The test system of assay [3] is LXRa homodimer (NR concentration 270 nM). The method in brief:
as §1

Assay [4] has as its system LXRb:RXRa (NR concentration 270 nM, RXRa partner concentration 90 nM). The method in brief:
as §1

The subject of assay [5] is LXRb homodimer (NR concentration 270 nM). In short, it runs like this:
as §1

Assay [6] deals with PPARa:RXRa (NR concentration 270 nM, RXRa partner concentration 90 nM). The method in brief: as §1
For assay [7], the system named is PPARg:RXRa (NR concentration 180 nM, RXRa partner concentration 90 nM). The method in brief: as §1
In assay [8] the test system is PPARg:RXRa 270nM:90nM, anti-RXR (NR concentration 270 nM, RXRa partner concentration 90 nM). The method in brief: as §1
Assay [9] deals with PPARg:RXRa 30nM:10nM, anti-RXR (NR concentration 30 nM, RXRa partner concentration 10 nM). The method in brief: as §1
The subject of assay [10] is PPARg:RXRa 90nM:30nM, anti-RXR (NR concentration 90 nM, RXRa partner concentration 30 nM). The method in brief:
as §1

In assay [11] the test system is PPARg:RXRa DBDmut IVT, anti-RXR (DBD mutation: RXRa K156A/R161A, NR concentration 270 nM, RXRa partner concentration 90 nM). In short, it runs like this:
as §1

For assay [12], the system named is PPARg:RXRa IVT, anti-PPARg (NR concentration 270 nM, RXRa partner concentration 90 nM). The method in brief: as §1
Assay [13] concerns PPARg DBDmut:RXRa IVT, anti-PPARg (DBD mutation: PPARg1 K132A/R137A, NR concentration 270 nM, RXRa partner concentration 90 nM). The method in brief: as §1
In assay [14] the test system is PPARg DBDmut IVT, anti-PPARg (DBD mutation: PPARg1 K132A/R137A, NR concentration 270 nM). The method in brief: as §1
In assay [15] the test system is PPARg homodimer (NR concentration 180 nM). The method in brief:
as §1

Assay [16] concerns PXR:RXRa (NR concentration 270 nM, RXRa partner concentration 90 nM). The method in brief: as §1
The subject of assay [17] is PXR homodimer (NR concentration 270 nM). In short, it runs like this: as §1
Assay [18] deals with RARa:RXR (NR concentration 270 nM, RXRa partner concentration 90 nM). The method in brief: as §1
Assay [19] has as its system RARa homodimer (NR concentration 270 nM). The method in brief: as §1
Assay [20] relates to RARb:RXRa (NR concentration 270 nM, RXRa partner concentration 90 nM). The method in brief: as §1

With TAAATGAGGTTAAAGATCAGGGAACGTGGCGTCG, the PBM binding z-score in [1] came to 3.68; in [2], 3.6; in [3], 0.629; in assay [4], 2.46; in assay [5] it was 1.07; in assay [6], 5.14. For the same sequence, the PBM binding z-score in [7] stood at 6.76; in [8] it was 6.79; in assay [9], 5.89; in assay [10], 7.34; in assay [11] it was 3.59; in assay [12], 4.36. The PBM binding z-score in assay [13] came to 2.17; in assay [14], 2.54; in [15] it was 1.72; in [16], 2.36; in assay [17] it was 0.486; in assay [18], 3.21. The PBM binding z-score amounted to 1.03 in assay [19] and 2.29 in assay [20].

On to AGTCCAAGTTCAGGACGAGGTAACGTAAAGCACG, for which the PBM binding z-score in assay [1] is 1.19; in [2] it was 0.849; in assay [3], 0.0911; in assay [4], 0.596; in assay [5], -0.522; in [6], 1.35. Moreover, the PBM binding z-score is 0.826 in assay [7]; 0.394 in [8]; 0.136 in [9]; 0.0902 in assay [10]; -0.641 in assay [11]; 0.15 in assay [12]. In addition, the PBM binding z-score in assay [13] was -0.559; in assay [14] it was -0.0596; in [15], 0.572; in [16], 1.93; in [17], 0.749; in [18], 1.34. In addition, the PBM binding z-score in assay [19] is -0.0097; in assay [20], 2.56.

Regarding CAAACTAGGTCAAGAAGTCAAAGTCCGCTTCCCG, the PBM binding z-score was 3.65 in assay [1]; 2.9 in [2]; 0.599 in assay [3]; 1.94 in [4]; 0.337 in assay [5]; 4.89 in assay [6]. Moreover, the PBM binding z-score was 7.74 in [7]; 6.67 in assay [8]; 4.66 in assay [9]; 6.22 in assay [10]; 7.86 in assay [11]; 8.35 in [12]. For the same sequence, the PBM binding z-score in assay [13] is 2.53; in assay [14], 3.42; in assay [15], 2.98; in assay [16], 1.49; in assay [17], 0.206; in assay [18] it was 2.77. The figures for the PBM binding z-score in [19] and in assay [20] were 0.734 and 4.05, respectively.

CCAGACAGGTGAGAAGGTAACTCCGCCTCGATTA: the PBM binding z-score was -0.167 in [1]; -0.237 in assay [2]; 0.189 in [3]; -0.163 in assay [4]; -0.188 in assay [5]; 0.436 in [6]. The PBM binding z-score was 0.351 in assay [7]; 0.504 in assay [8]; -0.516 in [9]; 0.193 in [10]; 1.06 in [11]; 0.448 in assay [12]. The PBM binding z-score in assay [13] is -0.414; in assay [14], -1.08; in [15], 0.567; in assay [16] it was -0.515; in [17] it was -0.154; in [18], 0.0222. Also, the figures for the PBM binding z-score in assay [19] and in assay [20] were 0.152 and 0.539, respectively.

Take CGAACGAGGGCATGAGTTGATAGCAAATGCCGAT: the PBM binding z-score in [1] was 0.545; in assay [2], 0.339; in assay [3], -0.654; in [4] it was 0.279; in assay [5] it was -0.902; in assay [6] it was 1.71. For the same sequence, the PBM binding z-score in assay [7] amounted to 1.35; in assay [8] it was 1.57; in [9], 0.0506; in assay [10], 0.976; in assay [11], 3.29; in assay [12], 2.03. Besides, the PBM binding z-score is -0.334 in [13]; -0.825 in assay [14]; -0.0859 in assay [15]; 0.562 in assay [16]; -0.209 in assay [17]; 0.5 in assay [18]. Moreover, the PBM binding z-score was -0.431 in [19] and 2.11 in [20].

Consider ACTATTAGTTGACTTAGGGCTACCGATACGACGC, for which the PBM binding z-score in assay [1] was 0.0661; in [2], -0.121; in [3], -0.0225; in assay [4] it was -0.352; in assay [5], 0.601; in [6] it was -0.131. In addition, the PBM binding z-score in [7] was 0.862; in [8] it was -0.0974; in assay [9], 0.182; in [10], -0.112; in [11], -0.203; in assay [12], 0.114. For the same sequence, the PBM binding z-score in assay [13] is 1.14; in assay [14] it was 0.816; in [15], 0.416; in assay [16] it was -0.151; in [17] it was -0.109; in assay [18] it was 0.146. For the same sequence, the PBM binding z-score is 0.74 in assay [19] and 0.27 in [20].

As for CTCGAAAGGTCGGTTGAGGCGAGTATACGGATAA, the PBM binding z-score was 1.49 in assay [1]; 1.17 in assay [2]; -0.238 in assay [3]; 0.925 in assay [4]; -0.22 in [5]; 2.11 in assay [6]. For the same sequence, the PBM binding z-score in assay [7] is 0.256; in assay [8], 0.752; in assay [9], -0.191; in assay [10] it was 0.269; in [11], -0.316; in assay [12] it was 0.197. Also, the PBM binding z-score is 0.246 in assay [13]; -0.285 in assay [14]; 0.331 in assay [15]; 1.17 in assay [16]; -0.214 in assay [17]; 2 in [18]. The PBM binding z-score in assay [19] is -0.443; in assay [20], 2.66.
